Source: PubChem
CYP2C9 inh = blocks human cytochrome P450 2C9; CYP2C9 Supersomes, luciferin-H conversion, luminescence; inhibition, % at 5 µM; hit rate 20% among 96,000; P11712;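 active means blocking of liver enzyme CYP2C9 beyond about 50% at 5 µM, limit read from the data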
Target sequence (P11712 whole entry, looked up): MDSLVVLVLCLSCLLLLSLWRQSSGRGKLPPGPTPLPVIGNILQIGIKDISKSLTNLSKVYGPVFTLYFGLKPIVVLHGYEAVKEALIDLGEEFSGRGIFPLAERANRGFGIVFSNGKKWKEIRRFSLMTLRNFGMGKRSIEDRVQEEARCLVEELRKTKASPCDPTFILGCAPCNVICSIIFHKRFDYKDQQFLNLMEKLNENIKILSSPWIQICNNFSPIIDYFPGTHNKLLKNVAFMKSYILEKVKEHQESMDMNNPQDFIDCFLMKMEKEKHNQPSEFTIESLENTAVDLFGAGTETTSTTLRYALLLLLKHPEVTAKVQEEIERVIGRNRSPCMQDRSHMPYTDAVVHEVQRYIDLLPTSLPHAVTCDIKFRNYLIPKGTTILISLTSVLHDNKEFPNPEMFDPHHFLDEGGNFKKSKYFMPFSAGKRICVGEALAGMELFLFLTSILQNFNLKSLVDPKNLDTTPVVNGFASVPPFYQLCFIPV
CYP2C19 inh = human CYP2C19 inhibition; CYP2C19 Supersomes, luciferin-H EGE luminescence, 30 min; inhibition, % at 5 µM; hit rate 21% among 96,000; AID 778;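 active means CYP2C19 inhibition above a set limit at 5 µM in the primary screen, cut at about 50% in these data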;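 further: plate controls were negative control wells for no effect and 2.5 mM tranylcypromine positive control for full effect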
PostGolgi ctrl = yeast control strain growth, post-Golgi counter-screen. hit rate 5% among 98,000. AID 738. efflux-deficient yeast background strain, growth absorbance A615, 16 h. inhibition, % at 10 µM
CYP2C19 act = activators of human cytochrome P450 2C19; recombinant CYP2C19, luciferin-H EGE luminescence; hits give high values; 0 = fully inhibited enzyme, 1 = untreated enzyme; AID 1025; 96,000 tested, under 10 active; P33261; activation factor at 5 µM;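 active means activation factor of at least 2 at 5 µM in the primary screen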;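 further: 0 = wells with 2.5 mM tranylcypromine and 1 = vehicle-only wells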
PostGolgi yeast = growth inhibition of a yeast mutant, post-Golgi transport screen | inhibition, % at 10 µM | AID 739 | hit rate 0.9% among 98,000 | post-Golgi transport phenotypic cell assay;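 further: yeast cells grown in 1536-well plates; yeast grown about 18 h at 30C before absorbance read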
CYP2C9 activ = activators of human CYP2C9. P11712. recombinant CYP2C9, luciferin-H conversion, luminescence; hits give high values; factor 1 = untreated enzyme, 0 = blocked. activation factor at 5 µM. hit rate 1.4% among 96,000. AID 1024;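 active means activation factor of 2 or more for CYP2C9 at a 5 µM dose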;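 further: 0 = sulfaphenazole-blocked wells and 1 = vehicle-only wells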
* marks the source's active call; other numbers are inactive results; / = not tested or not shown. The list is not random: actives were taken first. Their share in the collection is about 32%. Unless noted, no stated cut-off is given here; in the data, active means inhibition above about 30%; inactive means the rest.

SMILES	CYP2C9 inh	CYP2C19 inh	PostGolgi ctrl	CYP2C19 act	PostGolgi yeast	CYP2C9 activ
O=C(Cn1c(NCCO)nc2ccccc21)c1ccco1	-6.0	-4.3	14.6	1	-5.2	1.1
CCOc1cc(S(=O)(=O)NCc2cccs2)ccc1Cl	-64.1	49.2	13.8	0.5	2.6	1.6
COc1cc(-c2nnc(COC(=O)c3c4c(nc5ccccc35)CCCC4)o2)cc(OC)c1OC	79.2*	68.0*	23.0	0.3	-1.8	0.2
Cc1[nH]c(=O)[nH]c(=O)c1S(=O)(=O)N1c2ccc(F)cc2CCC1C (stereo not given)	16.1	43.9	3.9	0.6	-3.3	0.8
Cc1ccc(S(=O)(=O)N/N=C/c2ccc(OS(=O)(=O)c3ccc(C)c([N+](=O)[O-])c3)cc2)cc1	91.0*	20.6	4.1	0.8	20.7	0.1
Cc1ccc(/C=C/C(=O)c2cc(Br)ccc2OC(=O)c2ccco2)cc1	75.6*	83.2*	27.8	0.2	-1.9	0.2
C=CCN1C(=O)C(Cc2ccc(C)cc2)S/C1=N/N=C/c1ccco1 (stereo not given)	25.2	4.8	12.8	1	-3.4	0.7
O=C1CC(N(O)c2ccccc2)C(=O)N1c1cc(Cl)cc(Cl)c1 (stereo not given)	-51.4	23.3	18.0	0.8	1.3	1.5
c1ccc(-n2c(Sc3cnccn3)nnc2-c2cccs2)cc1	25.7	71.0*	7.1	0.3	-5.1	0.7
Cc1ccc(F)cc1NC(=O)c1c(-c2ccccc2)noc1C	13.2	52.6*	15.2	0.5	-6.6	0.9
Cc1ccc(-c2nnc3n2CCCCC3)cc1	-11.2	-10.5	13.2	1.1	1.6	1.1
CN(C)S(=O)(=O)Oc1ccsc1C(=O)Nc1ccccc1Cl	65.9*	78.9*	15.3	0.2	3.8	0.3
CCOc1ccc(C2C(C#N)=C(N)SC(N)=C2C#N)cc1OC	91.4*	54.2*	11.7	0.5	-3.0	0.1
Cc1ccc(S(=O)(=O)N2CCC[C@H]2C(=O)OC(C)C(=O)Nc2ncc(Cl)cc2Cl)cc1 (stereo not given in full)	-23.2	71.4*	9.8	0.3	0.2	1.2
C[C@@H]1C[C@H](Nc2ccccc2)c2ccccc2N1C(=O)c1cccnc1	38.5	83.9*	29.9	0.2	1.2	0.6
CCOC(=O)N1CCN(Cc2nc(N)nc(Nc3ccc(OC)cc3)n2)CC1	34.0	23.4	1.2	0.8	12.0	0.7
CCC(C(=O)NC1CCCC1)N(Cc1ccc2c(c1)OCO2)C(=O)c1snc(C(N)=O)c1N (stereo not given)	44.5	92.5*	13.3	0.1	-6.8	0.6
CC1Oc2ccccc2N(CC(=O)NCC2CCCO2)C1=O (stereo not given)	-10.7	4.7	10.1	1	6.7	1.1
CCOc1ccccc1CN1CCN(S(C)(=O)=O)CC1	-9.6	31.6	8.2	0.7	-2.4	1.1
CCOC(=O)c1[nH]c2ccccc2c1NC(=O)CN(C)C	5.1	31.8	2.3	0.7	-7.8	0.9
Cc1ccc(C(=O)N2CCN(c3cc(=O)[nH]nc3-c3ccccc3)CC2)cc1	-8.3	0.5	1.1	1	-9.3	1.1
Cc1ccc(CN2CC(C(=O)Nc3ccc(S(=O)(=O)Nc4cc(C)nc(C)n4)cc3)CC2=O)cc1 (stereo not given)	30.3	5.6	32.5*	0.9	-20.4	0.7
O=C(NCCn1ccc2ccccc21)C1CCCCC1	/	/	21.9	/	0.4	/
CCOC(=O)C1C(=O)NC(N2CCCCC2)=NC1c1ccco1 (stereo not given)	-10.7	-22.1	1.9	1.2	1.8	1.1
Cc1ccc(Cl)cc1N1CCN(C(=O)c2cn(C)c(=O)c3c2c2ccccc2n3C)CC1	96.4*	86.0*	56.6*	0.1	3.7	0
SMILES	CYP2C9 inh	CYP2C19 inh	PostGolgi ctrl	CYP2C19 act	PostGolgi yeast	CYP2C9 activ
COc1ccc(/C=N/Nc2nc(Nc3ccccc3)nc(N3CCCCC3)n2)cc1OC	19.4	71.0*	7.9	0.3	6.4	0.8
CCOC(=O)C1CCCN(c2c(NCCCN3CCCC(C)C3)c(=O)c2=O)C1 (stereo not given)	10.1	1.9	1.1	1	-1.8	0.9
Cc1ccc(NC(=O)c2noc3c2CCc2ccccc2-3)cc1	-33.5	-7.3	4.4	1.1	7.1	1.3
Cc1ccc(S(=O)(=O)N/N=C\c2ccc(Cl)c([N+](=O)[O-])c2)cc1	70.0*	86.8*	1.1	0.1	1.7	0.3
O=C1C2C3c4ccccc4C(c4ccccc43)C2C(=O)N1Cc1cccnc1 (stereo not given)	26.5	67.5*	0.6	0.3	10.0	0.7
CC(=O)c1c(C)[nH]c(C(=O)N2CCN(c3ncccn3)CC2)c1C	64.0*	96.2*	1.2	0	-9.0	0.4
O=c1c2[nH]c3ccccc3c2ncn1C1CCCCC1	2.1	3.9	17.7	1	34.0*	1
Cc1cc(C)n(CCCNC(=O)c2ccc3c(c2)NC(=O)CS3)n1	12.0	1.2	2.9	1	-3.6	0.9
CCOC(=O)c1ccccc1NC(=O)c1ccc(N(C)S(C)(=O)=O)cc1	28.5	33.0	9.2	0.7	-0.2	0.7
COc1ccc2cc(/C=N/NC(=O)CSCc3ccc([N+](=O)[O-])cc3)c(Cl)nc2c1	3.2	11.6	6.8	0.9	-8.7	1
O=Cc1ccc(OC(=O)C2CC(=O)N(c3ccc(F)cc3)C2)cc1 (stereo not given)	-1.4	-4.7	-2.7	1	6.2	1
Cc1ccc(S(=O)(=O)CCSc2nc(C)cc(C)c2C#N)cc1	-29.1	46.0	8.8	0.5	1.3	1.3
COc1ccc(OCCCc2c(C)n[nH]c2C)cc1	68.6*	84.8*	1.2	0.2	2.2	0.3
Cc1cc(C)c(S(=O)(=O)Nc2cccnc2)c(C)c1	26.0	22.3	2.0	0.8	-4.7	0.7
CC1CCCCN1C(=O)Cc1ccc(Cl)cc1 (stereo not given)	31.3	96.0*	15.8	0	-1.1	0.7
Cc1ccc(S(=O)(=O)CCc2nnc(NC(=O)COc3cccc(C)c3)s2)cc1	5.0	-4.1	0.6	1	-16.1	0.9
COc1ccc(C2N(c3cc(Cl)ccc3OC)C(=O)C3CCCN32)cc1 (stereo not given)	-84.8	76.8*	2.7	0.2	1.0	1.8
CCOC(=O)C1=C(CSc2nc(C)cc(C)c2C#N)OC(N)=C(C#N)C1c1cccs1 (stereo not given)	41.5	85.6*	12.7	0.1	0.8	0.6
CCCC(=Nc1ccccc1)C1=C(O)C(C(=O)OC)C(C)(C)CC1=O (stereo not given)	45.3	69.2*	12.2	0.3	2.1	0.5
S=c1[nH]nc(CSc2nc3ccccc3s2)o1	-2.1	-11.8	6.0	1.1	-0.6	1
COc1ccccc1OCc1nc(Cc2ccc(Cl)cc2)no1	-33.1	93.6*	5.8	0.1	-0.5	1.3
Cc1ccc(-n2nnnc2SCC(=O)Nc2c(C)n(C)n(-c3ccccc3)c2=O)cc1	-80.9	-1.4	7.3	1	4.6	1.8
O=C(c1ccccc1-c1ccccc1)N1CCN(c2ccccn2)CC1	73.3*	39.8	21.9	0.6	-2.4	0.3
Cc1cccc(C)c1NC(=O)C(c1ccccc1)N1CCC1=O (stereo not given)	-13.8	-5.4	-11.2	1.1	-7.6	1.1
CSc1nc(N)nc(SCCS(=O)(=O)c2ccc(Cl)cc2)c1C#N	/	/	57.6*	/	1.8	/
O=C(C1CC1)N1CCN=C1SCc1ccccc1Cl	26.6	98.5*	18.1	0	4.8	0.7
